Assay outcomes: PubChem BioAssay, several laboratories
PABP FP inh: blocks human PABP binding to poly(A) RNA; fluorescence polarization; calls only at 35 µM; actives 1% (n = 290,000);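 further: calls also rest on retests at 20 µM and on dose response follow-up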
eIF4H FP inh: inhibitors of RNA binding by human eIF4H. eIF4H fluorescence polarization binding assay. actives 0.94% (n = 290,000). AID 2012. inhibition, % at 35 µM;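 further: calls also rest on retests at 20 µM and on dose response follow-up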
PABP1 MLLE inh: inhibitors of microRNA-mediated deadenylation, human PABP1 MLLE binding. P11940. GST-MLLE / FITC-PAM2 fluorescence polarization. inhibition, % at 20 µM. actives 0.36% (n = 360,000). AID 588489; in the data active means inhibition above about 35%, passing the limit was not always enough;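 further: plate controls were DMSO wells with GST-MLLE for no effect and wells lacking GST-MLLE protein for full effect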
EBV gp42 inh: EBV gp42 inhibition. Fluorescence polarization binding assay, mP read-out. AID 1085. Q1HVG2. actives 0.42% (n = 220,000). inhibition, % (tested at 21.74 µM); in the data active means inhibition above about 50%
Target sequence (Q1HVG2 whole entry, looked up): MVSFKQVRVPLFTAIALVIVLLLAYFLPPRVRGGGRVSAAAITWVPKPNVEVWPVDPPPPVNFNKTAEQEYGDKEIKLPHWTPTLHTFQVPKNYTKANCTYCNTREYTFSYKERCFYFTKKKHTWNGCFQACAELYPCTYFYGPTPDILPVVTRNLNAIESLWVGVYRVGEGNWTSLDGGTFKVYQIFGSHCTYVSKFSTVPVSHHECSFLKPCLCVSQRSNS
MEX-5 binding: C. elegans MEX-5 TCR-2 RNA binding activity | activity score (negative = inhibition of binding), % at 10 µM | Q9XUB2 | MEX-5/FITC-TCR2 RNA binding, fluorescence polarization; active compounds read low | AID 1832 | actives 0.38% (n = 300,000);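 active means inhibition past about -25% in most replicates, and total fluorescence under double the plate's negative control median, limit read from the data; inconclusive means replicates evenly split on the limit, or fluorescence at least double controls; inactive means too little inhibition in most replicates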;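 further: 0% = DMSO and -100% = 5 µM competing unlabeled TCR2 RNA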
* hit, by the source's call; i = inactive; ? = inconclusive; . = no result shown; + = active, no number. Rows were chosen to be rich in hits. Some 1.8% of all compounds tested hit in one or more screens of this group. Unless noted, how the calls were made is not given here.

SMILES	PABP FP inh	eIF4H FP inh	PABP1 MLLE inh	EBV gp42 inh	MEX-5 binding
CCC(=O)c1ccc(NC(C)=O)cc1O	+	77*	3	-8	.
O=C(NCc1cccc(C(F)(F)F)c1)c1ccc2nc([C@@H]3O[C@H](CO)[C@@H](O)[C@H]3O)[nH]c2c1	.	.	11	.	.
NC(N)=N/N=C/c1ccc(OS(=O)(=O)c2ccccc2)cc1	i	+	-14	-7	2
Cc1ccc(N(C)S(=O)(=O)c2c(C)noc2/C=C/N(C)C)cc1	i	-12	1	.	-30*
CC[N+](C)(CC)CCC(c1ccccc1)C1CCCCC1 (stereo not drawn)	+	34	-121	.	1
Cn1c(CN2CCCCC2)c(C#N)c2ccccc21	i	5	8	5	-1
CC[n+]1ccc2cc(OC)c(OC)cc2c1Cc1ccc(OC)c(OC)c1	+	6	-13	-40	2
O=C(/C=C/c1ccco1)NC(=S)Nc1ccccc1	i	27	10	.	1
CCCCNC(=O)C1(C)CCN1C(=O)c1ccc(F)cc1Cl (stereo not drawn)	.	.	-34	.	.
Nc1nc2ccccc2[nH]1	i	-3	-53	.	0
Cc1ccc(Sc2ncccc2O)cc1	.	.	10	.	0
O=C(O)c1oc2ccc(Br)cc2c1-n1cccc1	+	81*	4	.	-1
CCC(=O)N1CCCC(C)(C(=O)Nc2ccc3scnc3c2)C1 (stereo not drawn)	.	.	-10	.	.
Cc1cccc(CSc2ccc(-c3ccco3)nn2)c1	+	52*	17	-19	-1
O=c1[nH]c(SCc2nc3c(cnn3-c3ccccc3)c(=O)[nH]2)nc2ccccc12	i	-8	-35	-84	.
CCOC(=O)CCCNC(=O)CCNC(=O)c1ccc(OCC)cc1	+	+	-2	-10	2
C/C(N)=C(/C#N)C(=O)CSc1nnc(Nc2ccccc2)s1	i	-2	-8	124*	-1
CNC(=S)SCCOc1ccccc1	i	-19	36*	-15	1
O=C(O)c1ccccc1SC1CC(=O)N(c2cccc3ccccc23)C1=O (stereo not drawn)	i	0	40*	-14	.
Cc1cc(C(=O)OCC(=O)c2ccc(Br)s2)c(C)o1	+	70*	.	3	3
Cc1cccc(C)c1OCC(O)Cn1ccnc1C (stereo not drawn)	i	-6	6	84*	0
Cc1ccc(C)n1-c1cccc(C(=O)O)c1	+	91*	.	17	-93*
CCC(=O)N1CCCC(C(=O)Nc2ccc3cn[nH]c3c2)CC1 (stereo not drawn)	.	.	1	.	.
CCOC(=O)NC(=O)/C(C#N)=C/c1ccc(N(C)C)cc1	+	77	-139	-154	15
CCOC(=O)C(C)N1C(=O)S/C(=C\c2ccc(-c3ccccc3C(=O)O)o2)C1=O (stereo not drawn)	+	101*	-6	.	-7
SMILES	PABP FP inh	eIF4H FP inh	PABP1 MLLE inh	EBV gp42 inh	MEX-5 binding
Cc1cccc(N2CSC3=C(C#N)C(c4ccc(C)o4)CC(=O)N3C2)c1 (stereo not drawn)	+	98*	.	25	0
COc1ccc(CN(C)C[C@@H]2OCc3cnnn3CCCC(=O)N([C@@H](C)CO)C[C@H]2C)cc1	.	.	11	.	.
CCCCC1Cc2[nH]c(=S)[nH]c(=O)c2C(c2ccc(F)cc2)O1 (stereo not drawn)	.	.	23	.	.
Cc1cc(C)c2nc3sc(=Cc4ccc(-c5ccccc5C(=O)O)o4)c(=O)n3c2c1	.	.	-106	.	.
O=C(C(Br)=Cc1ccccc1)c1ccccc1	.	.	-11	.	.
CCOc1cc(C2C3=C(CCCC3=O)NC3=C2C(=O)CCC3)ccc1OCCO	i	-8	41*	-14	0
CC(OC(=O)c1ccc(S(C)(=O)=O)c([N+](=O)[O-])c1)C(=O)NC1C2CC3CC(C2)CC1C3 (stereo not drawn)	.	.	-1	.	.
COCCn1c(SCC(=O)NCC2CCCO2)nc2c(c1=O)SCC2 (stereo not drawn)	i	12	126*	.	-3
O=C(Nc1ccccc1Cl)C(Cl)C(=O)c1ccccc1 (stereo not drawn)	i	8.0*	23	-8	.
COCOCCn1cc(CN2CCS(=O)(=O)N(Cc3ccc(-c4ccccc4)cc3)C(C(C)C)C2=O)nn1 (stereo not drawn)	.	.	-3	.	.
C[C@@H]1CCCCO[C@@H](CN(C)S(=O)(=O)c2cn(C)cn2)[C@@H](C)CN([C@H](C)CO)C(=O)c2cc(N(C)C)ccc2O1	.	.	-2	.	.
COc1ccc2nc(N3C(=O)CNC3=S)sc2c1	i	11	-2	-13	1
COc1ccccc1-c1cnc(C(O)c2ccc(CN3CCCCC3)cc2)[nH]1 (stereo not drawn)	.	.	-11	.	.
O=C(CN1CCCC1)Nc1ccc2c(c1)CCC2	i	12	11	7	1
CC(C)(C)c1ccc(C(=O)Nc2cccc3c(=O)[nH][nH]c(=O)c23)cc1	i	?	22	93*	-1
O=[N+]([O-])c1cccc(/C=C/c2nc(C=Nc3ccccc3)c(O)o2)c1	i	3	-15	-3	-43*
Cc1ccc(CN2CCC(C)(Oc3cccc(Cl)c3)C2)cc1 (stereo not drawn)	.	.	-9	.	.
O=C(Nc1nnc([C@@H]2C[C@H](O)[C@@H](CO)O2)s1)c1cccc2ccccc12	.	.	-2	.	.
CCC(=O)/C=C1/Sc2ccc(OC)cc2N1CC	i	7	31	-9	4
COc1cc(NC(=O)COc2ccc(-n3cnnn3)cc2)c(OC)cc1Cl	i	13	6	-1	2
O=C(NC(c1ccccc1)c1ccsc1)C1CCN(CCOc2ccc(Cl)cc2Cl)CC1 (stereo not drawn)	.	.	2	.	.
O=C(NC1CCCCCC1)C(=S)NCc1ccccc1	i	-2	24	1	0
Cc1ccc(C)c(N2C(=N)S/C(=C\c3ccc(-c4ccccc4C(=O)O)o3)C2=O)c1	i	44	-64	-28	-18
Cc1cccnc1C(NC(=O)C1CCN(CCCOc2ccc(F)cc2)CC1)c1ccccc1 (stereo not drawn)	.	.	-7	.	.
O=C(NCc1ccc(F)cc1)c1cc(C2CCCN(S(=O)(=O)c3ccccc3)C2)on1 (stereo not drawn)	.	.	-1	.	.
N#CC(c1nc2ccccc2nc1N1CCCCC1)S(=O)(=O)c1ccc(Cl)cc1 (stereo not drawn)	i	116	.	.	.
CCCNC(=O)OC[C@H]1O[C@H](CCO/N=C(\C)CCN2CCc3nc(-c4ccccc4)c(-c4ccccc4)cc3C2)C=C[C@@H]1Oc1ccc(OC)cc1	i	68*	.	-32	6
O=C(NCC1CCOCC1)c1ccc(-c2ccc(F)c(F)c2)c2ccoc12	.	.	-5	.	.
c1coc(-c2nn3c(Cn4nnc5ccccc54)nnc3s2)c1	i	5	38*	-26	1
Cc1cccc(N=Cc2cc3c(cc2[N+](=O)[O-])OCO3)c1	+	62*	-9	-20	-1
